# Measured values from PubChem BioAssay (EPA / NIEHS).
# Calls of active or inactive are those of the source. How the source made its calls: active means hit-call score of the fitted dose curve at least 0.9, where 1 is the maximum; inactive means score below 0.9.
# Read-out: Epidermal growth factor receptor (EGFR), EGFR (gene 1956)
# Assay: BSK_hDFCGF_EGFR: BioMAP Diversity Plus: hDFCGF Assay for Epidermal growth factor receptor (EGFR) Biomarker Activity (AID 2283057)
# Settings: primary human foreskin fibroblasts; actives raise or lower the signal
# Description: BSK_hDFCGF is a cell-based, multiplexed-readout assay that uses foreskin fibroblast, a human skin primary cell, with measurements taken at 24 hours after chemical dosing in a 96-well plate.BSK_hDFCGF_EGFR is an assay component measured in the BSK_hDFCGF assay. It measures EGFR antibody related to regulation of gene expression using ELISA technology.Data from the assay component BSK_hDFCGF_EGFR was analyzed into 1 assay endpoint. This assay endpoint, BSK_hDFCGF_EGFR, was analyzed with bidirectional fitting relative to DMSO as the negative control and baseline of activity. Using a type of binding reporter, gain or loss-of-signal activity can be used to understand changes in the signaling as they relate to the gene EGFR. Furthermore, this assay endpoint can be referred to as a primary readout, because this assay has produced multiple assay endpoints where this one serves a signaling function. To generalize the intended target to other relatable targets, this assay endpoint is annotated to the kinase intended target family, where the subfamily is receptor tyrosine kinase.
# The levels of cell surface (or secreted, indicated by the prefix "s") biomarker endpoints were measured by ELISA. Overt cytotoxicity to cells in confluent adherent cultures (all systems other than the BT system) was assessed by measuring total protein levels using sulforhodamine B (SRB) staining in parallel cultures at the time of biomarker measurements, indicated as SRB endpoints. For proliferation assays for adherent cell types, individual cell types are cultured at sub-confluence and relative cell numbers quantified by SRB staining at time points optimized for each system (48 h: 3C and CASM3C systems; 72 h: BT and HDF3CGF systems; 96 h: SAg system). SRB was performed by staining cells with 0.1% SRB after fixation with 10% TCA and reading wells at 560 nm.Viability and proliferation of PBMC (T cells) was quantified by Alamar Blue reduction for the SAg and BT systems. For PBMC viability (referred to as PBMC Cytotoxicity within the assay endpoint names), cells were plated (75,000/well in a 96-well plate) and then chemical samples added for 1 h before addition of activators, SEB and TSST-1 (20 ng/mL final concentration each). Cells were incubated for 90 h. Then, Alamar Blue (20 uL/well) (Invitrogen, Cat DAL1100) was added for 6 h, and the plates were read with a fluorescence microplate reader at 546/580 nm (excitation/emission). For PBMC proliferation, cells were plated and activated as above but incubated for only 16 h prior to addition of Alamar Blue. Plates were read after 6 h.
Structure (SMILES),outcome,AC50
O=P(OCC(Br)CBr)(OCC(Br)CBr)OCC(Br)CBr (stereo not given),inactive,–
O=C(O)C=CC(F)(C(F)(F)F)C(F)(F)F,inactive,–
Cc1c([N+](=O)[O-])cc2c(c1[N+](=O)[O-])C(C)(C)CC2(C)C,inactive,–
CCC1(c2ccccc2)C(=O)N=C(O)NC1=O (stereo not given),inactive,–
O=[N+]([O-])c1ccc(Cl)c(Cl)c1,inactive,–
CCN(CC)c1ccccc1,inactive,–
c1cc2c3c(cccc3c1)CC2,inactive,–
C=CC(=O)OCC(F)(F)C(F)F,inactive,–
CSC(C)(C)C=NO,inactive,–
CCOP(=S)(OCC)SCn1nnc2ccccc2c1=O,inactive,–
CCOP(=S)(OCC)SCSCC,inactive,–
CC(C)(C)c1ccccc1OP(=O)(Oc1ccccc1)Oc1ccccc1,–,13.5 µM (active)
O=P1(N(CCCl)CCCl)NCCCO1 (stereo not given),inactive,–
COP(=O)(CCC(=O)NCO)OC,inactive,–
O=c1ssc(Cl)c1Cl,–,3.16 µM (active)
ClC(Cl)=C(c1ccc(Cl)cc1)c1ccccc1Cl,–,4.82 µM (active)
O=S(=O)(F)C(F)(F)C(F)(F)C(F)(F)C(F)(F)C(F)(F)C(F)(F)C(F)(F)C(F)(F)F,inactive,–
CCOP(=S)(NC(C)C)Oc1ccccc1C(=O)OC(C)C (stereo not given),inactive,–
CC(C)(C)OOC(C)(C)C,inactive,–
O=P(Oc1ccccc1)(Oc1ccccc1)Oc1ccccc1,inactive,–

Structure (SMILES),outcome,AC50
COCCOCCO,inactive,–
CN(C)C(=O)Cl,inactive,–
OCC(F)(F)OC(F)(F)C(F)(F)OC(F)(F)C(F)(F)OC(F)(F)CO,inactive,–
Cc1cccc(N)c1,inactive,–
CCCCc1ccccc1,inactive,–
CCOc1ccc(C(C)(C)COCc2cccc(Oc3ccccc3)c2)cc1,inactive,–
OCC1CO1 (stereo not given),inactive,–
Nc1ccc(Cl)cc1,inactive,–
Cc1ccc([N+](=O)[O-])cc1C,inactive,–
Cc1ccc(O)cc1C,inactive,–
CC(Cl)CN(C)C (stereo not given),inactive,–
CC(O)C(F)(F)C(F)(F)F (stereo not given),inactive,–
c1nc[nH]n1,inactive,–
CCOS(=O)(=O)OCC,inactive,–
CCNc1nc(Cl)nc(NC(C)(C)C)n1,inactive,–
CCCCOCCOP(=O)(OCCOCCCC)OCCOCCCC,inactive,–
ClC(Cl)c1ccccc1,inactive,–
Nc1ccc2ccccc2c1,inactive,–
CC(Cc1ccc(OCC(=O)O)cc1)NCC(O)c1csc(C(F)(F)F)n1 (stereo not given),inactive,–
OCC(F)(F)OC(F)(F)C(F)(F)OC(F)(F)C(F)(F)OC(F)(F)F,inactive,–
